Measurements as given in PubChem BioAssay AID1347426 (Functional Genomics Laboratory (NCATS/FGL), 2020).
In all, about 31,000 sequences went through this assay and about 1,400 (4.5%) were called active.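 The calls were made as follows: active = median seed-adjusted z-score above 1 or below -1; inactive = the rest.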 Only a selection was taken, and actives are over-represented in it overall.

assay: Novel Modifiers of Survival Motor Neuron (SMN) Protein: Gene Identification via Genome-wide siRNA Screen; details: HEK293T SMN2-luciferase reporter, siRNA knockdown, 72 h; actives lie on both sides;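 also: luminescence tracks full-length SMN protein made from the SMN2 reporter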
Outline: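 Genome-wide siRNA screen (10418 genes, 3 siRNAs each, 1 pmol per well) by reverse transfection in HEK293T cells stably carrying an SMN2-luciferase reporter; luminescence after 72 hours, normalized to negative-control siRNA, log10-transformed, MAD-scored.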

Row | Sequence | median seed-adjusted z-score
1 | GGCUUUCAUUGAGCAGGAATT against ATP6V1E2 | -0.162 (inactive)
2 | GCCUUUAUGUGGACAUUAATT against SLCO2B1 | 0.289 (inactive)
3 | GCCUAUCCUAGAACCAUCATT against KLK14 | -0.0998 (inactive)
4 | CAUCAAAACUUGGAGAGCATT against FN3K | -0.508 (inactive)
5 | GCCGUGACCUACUUCAUCATT against SLC29A4 | 0.0192 (inactive)
6 | CUUGCACUCCUGUCCAUAATT against AP3B1 | 0.31 (inactive)
7 | GUUUCUCAGUACUUCCAGATT against APOA2 | -0.297 (inactive)
8 | ACUUUGCCUUCAAGCUCUATT against SERPINA13 | -0.403 (inactive)
9 | GCUACAUCCUGUUCGAGAATT against CYP27A1 | -0.391 (inactive)
10 | GCAAGGAUCAGUUUCCGGATT against RHOC | -0.579 (inactive)
11 | CCAUCAAGCUCUACAAGGATT against TOP3B | -1.11 (active)
12 | GAAGAGUUACUACAGUAAATT against MYT1 | -0.292 (inactive)
13 | CCUGGACCCUGAACUCACATT against LILRA4 | 0.109 (inactive)
14 | AAUUCAAGCUAUGAAGAUATT against ACO2 | -1.57 (active)
15 | GCUAUGGUGCUGUCGCUUATT against RHOXF2 | -0.331 (inactive)
16 | CGAGUUACUUUUCAGCUAATT against MYH4 | -1.8 (active)
17 | GGACAACUAUGGUAAGAAATT against TCF7L1 | -0.251 (inactive)
18 | CGCCUCCAGUUUUAACUCUTT against POU2F3 | -1.53 (active)
19 | GGAAGUAAAUGUUGUUUUATT against CCL11 | -0.221 (inactive)
20 | UGCUGAGGGUGUUCCCAGATT against GABRR2 | 0 (inactive)
21 | AAAAGAACGAGGAAGUUAUTT against CACNG2 | 0.00759 (inactive)
22 | CACAAGCAAGUUCAAAUAATT against FCRL4 | -0.39 (inactive)

Row | Sequence | median seed-adjusted z-score
23 | GAGUUAAGGAGGUAGAUGATT against SNX5 | -0.141 (inactive)
24 | GCCUGGUUUUGGAUACAAATT against LTA4H | -0.742 (inactive)
25 | GAAUAAUGCUUAUGCUAGATT against CLIC6 | -0.00828 (inactive)
26 | GCAUGAUGGUAUUGAGCUUTT against MS4A6A | 0.174 (inactive)
27 | GACUAUUCCCUGCACCACATT against ABHD9 | 0.486 (inactive)
28 | GCACCAACCUGACCUGUCATT against CD33 | -0.355 (inactive)
29 | GAGAUUGGGUGGAAGAGAATT against FOXD2 | -0.0853 (inactive)
30 | CAAAACAGACCGAAAGAAATT against DBX2 | 0.244 (inactive)
31 | GGACAUGUUCUACUCUUCATT against LRP5 | -1 (active)
32 | GGAUGUCGGCAACACGGAATT against MYBPC3 | 0.304 (inactive)
33 | CAGUCGAUGUCCAUGAAUATT against LRRN1 | -0.407 (inactive)
34 | UGUUGACACUUUUAUCCAATT against ANAPC11 | -0.581 (inactive)
35 | CAGCAACCAUGGAAAUCGATT against MYST4 | 0.138 (inactive)
36 | CAGUGAGGCUGUUCUCGAATT against LIMCH1 | 0.125 (inactive)
37 | ACCAUAGCCUCUCACCCUATT against RASA4 | -1.11 (active)
38 | AGAGAGCUCCGAACCUUCUTT against ICAM5 | -1 (active)
39 | GUUUGCAUGUGACAAUGGATT against PPTC7 | 0.49 (inactive)
40 | GGACUUUGCCUAUGUCUGUTT against TFAP2C | 1.28 (active)
41 | GCCUGACCCGUGAGACAAATT against THY1 | -1.1 (active)
42 | CACUUUUUAUAUUUACGUATT against TSPAN4 | 0.417 (inactive)
43 | GAAUUGACAAUCUCAUAGATT against MCCC2 | -0.0566 (inactive)
44 | GCAUACCUCAGUUCCAAGATT against CDY2A | 0.75 (inactive)

Row | Sequence | median seed-adjusted z-score
45 | ACAAGAUGACCAACACUAATT against ARHGAP1 | -1.14 (active)
46 | GCUUAUAUGGUGUACAUUUTT against ELOVL6 | 0.742 (inactive)
47 | GCACCGUCAAGGAAGAUAATT against ADAMTSL1 | -0.107 (inactive)
48 | CGACAUUGGUGACCCUCUUTT against DDOST | -0.315 (inactive)
49 | CCAGGCUAUCUUUCCGAUATT against PTPN3 | -0.535 (inactive)
50 | GGAGGCACCUCUCAAGAUATT against THRAP3 | -0.852 (inactive)
51 | GGUCUAAAGGUGGAGAUAATT against EIF2C2 | -0.183 (inactive)
52 | CCAUUAUUGCUGCCCGGAATT against PGM5 | -0.0543 (inactive)
53 | AGCUCCCUGCCUUUAAUAATT against CHPF | 0.248 (inactive)
54 | CUCCUACAGUGCUAUCAGATT against ENPP2 | -0.305 (inactive)
55 | CUACCAGGAUGUUGAUAAATT against ZNF761 | 0.291 (inactive)
56 | GGAACAGCGCAGUACGUUUTT against PDPK1 | 0.0807 (inactive)
57 | GCCCAUUGGAUAUCAGUAUTT against STRADB | 0.21 (inactive)
58 | GUGUAAGAACUACUACAGATT against HPR | 0.237 (inactive)
59 | GGCCUACAGCUGGAAGGAATT against CHRM1 | 1.1 (active)
60 | GGAGUUUCCCAUCAAACGATT against PADI4 | 0.417 (inactive)
61 | GCCCAACAGUCAUUCAACATT against CHMP5 | 0 (inactive)
62 | CCUCGUUUGACAUCCACUATT against CTSD | -0.282 (inactive)
63 | GCAUAACUGUAACAGAGAATT against RPP30 | -0.656 (inactive)
64 | GAAUUUGUUCAUUAUCGUATT against UBE3A | 0.0949 (inactive)
65 | GGAUUCCAAUCUUAGCUUUTT against RLN1 | 0.0637 (inactive)
66 | GAGUCUGCGUUAUCGACAATT against TPR | -1.03 (active)

Row | Sequence | median seed-adjusted z-score
67 | GCAAGUAUUUUGACAAGGUTT against KIF7 | 0.0274 (inactive)
68 | GCAUCAUCGGUACCCAGUUTT against MPO | -0.223 (inactive)
69 | GGAUAAUGAUCGCGAGGAATT against ALS2 | 0 (inactive)
70 | CGGAAGGUAGUAAACCUUUTT against AMY1A | 0.272 (inactive)
71 | CAUGUACUAUUUUCAGUAUTT against SETD8 | -1.52 (active)
72 | GGUUGCCCAUCUUACUCUATT against ZNF470 | -1.26 (active)
73 | CAGUUGAUAUUCAUAAAGATT against ABI2 | -0.0392 (inactive)
74 | CAUGAACCCUUGGUAGAUATT against TBRG1 | -1.47 (active)
75 | AGAUCAACCUGCUUCCCGATT against PDK2 | -0.481 (inactive)
76 | GAACACUCUAUGUCUAAUATT against MYNN | 0.0702 (inactive)
77 | CGUCAACGAUCGGAAGAAATT against TTLL9 | 0.0534 (inactive)
78 | GUAUUUCGAGUAAGUCUAATT against TTPA | -0.208 (inactive)
79 | CCACCAUAGGAUAUGGUUATT against KCNJ16 | -0.705 (inactive)
80 | GAACUGACAAGCUUAGUAATT against SAP18 | 2.14 (active)
81 | ACAACAUGAAGGUCCUCUATT against THY1 | -1.1 (active)
82 | GCAUGAUCUAGAUCGAGUATT against UQCRFS1 | -1.28 (active)
83 | CACCUCUAAUCAUCGAUGATT against UAP1 | 0.0411 (inactive)
84 | CCAUUGAAGCUUGAGAGAATT against ZNF286A | 0.0368 (inactive)
85 | GGGAAACGAUAUUCAUACATT against ADAMTS19 | -0.39 (inactive)
86 | AGAACAACCGGAUUCGAGATT against LRRC52 | 0.118 (inactive)
87 | CUGAUGCUCUGUAUCCCAATT against TNRC4 | 0.801 (inactive)
88 | CCCGGAUUGUUCCUACUGATT against ALG9 | -0.267 (inactive)

Row | Sequence | median seed-adjusted z-score
89 | CCAUUAUUGACUCACCCUATT against CSTF2T | 0.387 (inactive)
90 | GGAACCCUUUGAUCAAUUUTT against ADAMTS7 | 0.146 (inactive)
91 | GAAACUGGACAGUAAGAAATT against HDAC4 | -0.0988 (inactive)
92 | CGCUUAACAUUGGAGUUCATT against ATG7 | -0.328 (inactive)
93 | CGCCUUUCAUUUUUGCUGATT against TGM1 | -0.286 (inactive)
94 | CUACGGCUACGUCUACAUCTT against GPR25 | 0.377 (inactive)
95 | CAGGAGUGAUUAAACGGUUTT against GNAI3 | 0.0656 (inactive)
96 | GGAUAUCAAUUAUUACGCUTT against LIFR | 0.031 (inactive)
97 | GCUGCGGCAUGAUCACUAATT against LBXCOR1 | 0.0938 (inactive)
98 | UUGAUAAGGUUAAACCACATT against CSTA | -0.351 (inactive)
99 | CCAGCUUGCUUGUGUAUAATT against PPP1R14A | 0.0124 (inactive)
100 | GCUACUAUGCUGAAGAUCATT against CDH18 | 0.21 (inactive)
101 | GGCCCAAGCUUCAACAGCATT against DNASE2 | -1.23 (active)
102 | GGAUUUUGCCUUAGCGGUATT against OSBPL8 | 0.231 (inactive)
103 | GCGUUGACCAAGACUCAUATT against TP53BP2 | 0.157 (inactive)
104 | CCAUCCCAAAUUUACAACATT against SARS2 | 0.524 (inactive)
105 | GCAACUACUUCCGAUCUAATT against KIF17 | -0.151 (inactive)
106 | GGAGAUUCAUUCUAACCAUTT against ADAMTS19 | -0.39 (inactive)
107 | AACGCACUCUUCUACGUCATT against NTSR1 | -1.1 (active)
108 | AGUAUGUGCUGAUCCGAGUTT against PHPT1 | 1.27 (active)
